What was measured:
Test in all cases: DAPPL (digital affinity profiling via proximity ligation, sequencing); 10 mM Tris-HCl pH 7.5, 50 mM NaCl, 1 mM DTT, 4% glycerol, room temperature, 30 min; GST-TFs on glutathione beads, 16-mer random dsDNA library, 0.1% formaldehyde crosslink after washing; high values mean tight binding
FLI1 = target: T1, FLI1 (Homo sapiens, UniProt Q01543 1-452); details: protein: recombinant; tags: N-terminal GST; dsDNA, one strand shown
T1 sequence: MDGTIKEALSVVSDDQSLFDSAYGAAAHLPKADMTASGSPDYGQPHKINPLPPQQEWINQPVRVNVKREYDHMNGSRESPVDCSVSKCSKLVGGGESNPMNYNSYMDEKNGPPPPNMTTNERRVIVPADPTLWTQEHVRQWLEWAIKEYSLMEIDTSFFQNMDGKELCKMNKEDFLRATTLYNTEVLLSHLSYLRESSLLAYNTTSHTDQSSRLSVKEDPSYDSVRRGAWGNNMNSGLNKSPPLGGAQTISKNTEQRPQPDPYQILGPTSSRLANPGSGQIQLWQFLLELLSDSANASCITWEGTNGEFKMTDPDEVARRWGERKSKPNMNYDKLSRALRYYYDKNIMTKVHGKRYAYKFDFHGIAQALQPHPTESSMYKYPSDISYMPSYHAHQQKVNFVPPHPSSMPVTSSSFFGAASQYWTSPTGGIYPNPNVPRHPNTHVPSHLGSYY
Procedure, shortened: (§1)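 A tag-only sample was pooled with DNA-barcoded human transcription factors that had been expressed in yeast as GST fusions and captured on glutathione beads. The pools were incubated for 30 min at room temperature with 200 nmole of a random double-stranded 16-mer DNA library in Tris/NaCl/DTT/glycerol buffer, then washed, crosslinked with 0.1% formaldehyde, proximity-ligated (BsaI/T4 ligase, 1 h, 37 °C), PCR-amplified and sequenced on an Illumina NextSeq500. Binding signal is each hexamer's read frequency for a factor divided by its frequency for the tag-only sample.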

ELK1 = target: T2, ELK1 (Homo sapiens, UniProt P19419 1-428); details: protein: recombinant; tags: N-terminal GST; dsDNA, one strand shown
T2 sequence: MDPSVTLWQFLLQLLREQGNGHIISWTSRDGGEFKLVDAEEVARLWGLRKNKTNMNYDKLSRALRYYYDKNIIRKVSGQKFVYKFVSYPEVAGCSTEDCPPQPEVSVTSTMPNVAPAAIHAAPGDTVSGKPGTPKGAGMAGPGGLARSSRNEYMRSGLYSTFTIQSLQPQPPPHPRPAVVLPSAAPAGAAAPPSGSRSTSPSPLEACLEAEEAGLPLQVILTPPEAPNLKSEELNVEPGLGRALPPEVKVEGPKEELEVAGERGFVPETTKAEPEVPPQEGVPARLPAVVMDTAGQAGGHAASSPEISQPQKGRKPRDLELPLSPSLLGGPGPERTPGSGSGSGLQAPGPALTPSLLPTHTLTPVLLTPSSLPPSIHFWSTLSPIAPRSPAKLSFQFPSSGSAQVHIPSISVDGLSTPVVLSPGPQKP
Procedure, shortened: as §1

GABPA = target: T3, GABPA (Homo sapiens, UniProt Q06546 1-454); details: protein: recombinant; tags: N-terminal GST; dsDNA, one strand shown
T3 sequence: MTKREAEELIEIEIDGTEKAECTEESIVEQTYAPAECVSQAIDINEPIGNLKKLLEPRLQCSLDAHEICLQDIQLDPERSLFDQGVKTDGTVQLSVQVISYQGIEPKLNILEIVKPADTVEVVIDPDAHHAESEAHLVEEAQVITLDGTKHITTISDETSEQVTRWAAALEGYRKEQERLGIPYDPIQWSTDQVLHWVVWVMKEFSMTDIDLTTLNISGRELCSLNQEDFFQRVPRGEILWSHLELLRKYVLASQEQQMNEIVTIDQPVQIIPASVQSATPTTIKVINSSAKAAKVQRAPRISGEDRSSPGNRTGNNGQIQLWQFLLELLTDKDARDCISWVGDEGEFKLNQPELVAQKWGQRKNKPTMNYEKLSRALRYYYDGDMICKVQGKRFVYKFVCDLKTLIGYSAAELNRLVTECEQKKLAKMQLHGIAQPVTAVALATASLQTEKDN
Procedure, shortened: as §1

ERG = target: T4, ERG (Homo sapiens, UniProt P11308 1-479); details: protein: recombinant; tags: N-terminal GST; dsDNA, one strand shown
T4 sequence: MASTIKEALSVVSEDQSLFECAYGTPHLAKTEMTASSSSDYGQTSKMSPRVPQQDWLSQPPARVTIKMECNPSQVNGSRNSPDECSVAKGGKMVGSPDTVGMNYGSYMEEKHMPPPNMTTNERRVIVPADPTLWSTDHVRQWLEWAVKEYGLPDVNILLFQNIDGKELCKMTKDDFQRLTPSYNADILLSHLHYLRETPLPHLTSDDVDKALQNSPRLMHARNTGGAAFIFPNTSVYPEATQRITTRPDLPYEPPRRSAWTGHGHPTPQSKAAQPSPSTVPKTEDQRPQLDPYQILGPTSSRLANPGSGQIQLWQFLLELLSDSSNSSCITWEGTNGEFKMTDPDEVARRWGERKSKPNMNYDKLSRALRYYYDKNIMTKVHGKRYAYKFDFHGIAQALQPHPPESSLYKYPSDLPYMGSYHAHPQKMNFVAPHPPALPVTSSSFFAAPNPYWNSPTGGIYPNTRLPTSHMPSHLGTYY
Procedure, shortened: as §1

ELF1 = ELF1 (Homo sapiens, UniProt P32519 1-619); details: protein: recombinant; tags: N-terminal GST; dsDNA, one strand shown
Procedure, shortened: as §1

EHF = target: T5, EHF (Homo sapiens, UniProt Q9NZC4 1-300); details: protein: recombinant; tags: N-terminal GST; dsDNA, one strand shown
T5 sequence: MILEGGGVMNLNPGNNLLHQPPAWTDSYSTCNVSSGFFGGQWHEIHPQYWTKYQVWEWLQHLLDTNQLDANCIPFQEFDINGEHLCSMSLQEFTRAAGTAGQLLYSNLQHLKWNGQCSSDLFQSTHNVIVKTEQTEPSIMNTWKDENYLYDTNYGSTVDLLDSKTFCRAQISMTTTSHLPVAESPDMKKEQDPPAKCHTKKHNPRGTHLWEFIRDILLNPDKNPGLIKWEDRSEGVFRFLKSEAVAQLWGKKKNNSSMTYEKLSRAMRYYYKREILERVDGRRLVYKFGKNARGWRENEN
Procedure, shortened: as §1

SPI1 = SPI1 (Homo sapiens, UniProt P17947 1-270); details: protein: recombinant; tags: N-terminal GST; dsDNA, one strand shown
Procedure, shortened: as §1

SPIB = SPIB (Homo sapiens, UniProt Q01892 1-262); details: protein: recombinant; tags: N-terminal GST; dsDNA, one strand shown
Procedure, shortened: as §1

ELK3 = target: T6, ELK3 (Homo sapiens, UniProt P41970 1-407); details: protein: recombinant; tags: N-terminal GST; dsDNA, one strand shown
T6 sequence: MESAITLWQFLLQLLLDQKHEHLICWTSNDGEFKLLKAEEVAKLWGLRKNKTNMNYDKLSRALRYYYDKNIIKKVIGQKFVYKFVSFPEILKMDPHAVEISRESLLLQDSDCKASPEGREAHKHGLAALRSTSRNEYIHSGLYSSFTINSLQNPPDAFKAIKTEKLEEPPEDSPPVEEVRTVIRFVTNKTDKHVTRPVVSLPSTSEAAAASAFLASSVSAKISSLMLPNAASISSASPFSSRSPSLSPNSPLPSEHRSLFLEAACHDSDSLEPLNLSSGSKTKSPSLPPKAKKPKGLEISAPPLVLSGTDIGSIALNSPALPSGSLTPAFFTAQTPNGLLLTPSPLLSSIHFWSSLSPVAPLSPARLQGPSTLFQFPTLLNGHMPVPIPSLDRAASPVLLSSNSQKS
Procedure, shortened: as §1

FEV = target: T7, FEV (Homo sapiens, UniProt Q99581 1-238); details: protein: recombinant; tags: N-terminal GST; dsDNA, one strand shown
T7 sequence: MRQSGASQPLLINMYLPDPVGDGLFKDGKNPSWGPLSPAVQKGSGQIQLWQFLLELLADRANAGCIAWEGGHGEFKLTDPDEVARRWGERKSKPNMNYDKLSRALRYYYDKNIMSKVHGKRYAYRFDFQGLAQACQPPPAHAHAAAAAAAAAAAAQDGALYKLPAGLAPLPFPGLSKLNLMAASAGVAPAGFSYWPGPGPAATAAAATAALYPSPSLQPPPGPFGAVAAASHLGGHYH
Procedure, shortened: as §1

ETV5 = ETV5 (Homo sapiens, UniProt P41161 1-510); details: protein: recombinant; tags: N-terminal GST; dsDNA, one strand shown
Procedure, shortened: as §1

HSF1 = HSF1 (Homo sapiens, UniProt Q00613 1-529); details: protein: recombinant; tags: N-terminal GST; chain copies: 3; dsDNA, one strand shown
Procedure, shortened: as §1

SPIC = target: T8, SPIC (Homo sapiens, UniProt Q8N5J4 1-248); details: protein: recombinant; tags: N-terminal GST; dsDNA, one strand shown
T8 sequence: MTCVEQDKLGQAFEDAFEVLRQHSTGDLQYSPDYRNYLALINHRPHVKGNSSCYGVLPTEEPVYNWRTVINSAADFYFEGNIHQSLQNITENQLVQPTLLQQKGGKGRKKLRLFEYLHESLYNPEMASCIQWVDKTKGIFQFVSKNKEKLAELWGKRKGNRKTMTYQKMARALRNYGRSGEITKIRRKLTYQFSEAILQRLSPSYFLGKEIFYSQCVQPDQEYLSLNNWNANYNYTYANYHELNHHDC
Procedure, shortened: as §1

ELF4 = ELF4 (Homo sapiens, UniProt Q99607 1-663); details: protein: recombinant; tags: N-terminal GST; dsDNA, one strand shown
Procedure, shortened: as §1

ELK4 = target: T9, ELK4 (Homo sapiens, UniProt P28324-2 1-405); details: protein: recombinant; tags: N-terminal GST; dsDNA, one strand shown
T9 sequence: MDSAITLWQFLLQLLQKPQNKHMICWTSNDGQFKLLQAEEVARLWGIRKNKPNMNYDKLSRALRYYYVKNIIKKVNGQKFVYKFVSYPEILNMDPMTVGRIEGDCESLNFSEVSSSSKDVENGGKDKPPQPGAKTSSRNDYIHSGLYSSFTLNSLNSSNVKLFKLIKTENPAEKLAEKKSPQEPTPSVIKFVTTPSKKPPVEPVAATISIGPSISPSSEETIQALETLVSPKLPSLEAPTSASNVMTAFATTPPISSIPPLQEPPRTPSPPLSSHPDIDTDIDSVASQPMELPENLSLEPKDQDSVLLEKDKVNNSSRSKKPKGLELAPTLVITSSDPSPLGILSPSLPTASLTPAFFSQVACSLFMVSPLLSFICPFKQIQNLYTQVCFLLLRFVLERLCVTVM
Procedure, shortened: as §1

ETV2 = target: T10, ETV2 (Homo sapiens, UniProt O00321 1-342); details: protein: recombinant; tags: N-terminal GST; dsDNA, one strand shown
T10 sequence: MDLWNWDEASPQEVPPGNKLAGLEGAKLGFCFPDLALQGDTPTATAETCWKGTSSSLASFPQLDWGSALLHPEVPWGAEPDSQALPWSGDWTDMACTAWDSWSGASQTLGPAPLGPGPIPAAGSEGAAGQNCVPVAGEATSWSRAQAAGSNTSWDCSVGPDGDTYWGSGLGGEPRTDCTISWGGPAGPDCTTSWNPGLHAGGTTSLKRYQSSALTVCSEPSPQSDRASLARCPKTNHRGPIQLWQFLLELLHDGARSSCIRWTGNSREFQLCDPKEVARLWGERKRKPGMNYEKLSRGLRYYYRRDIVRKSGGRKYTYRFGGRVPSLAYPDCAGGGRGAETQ
Procedure, shortened: as §1

ELF3 = target: T11, ELF3 (Homo sapiens, UniProt P78545 1-371); details: protein: recombinant; tags: N-terminal GST; dsDNA, one strand shown
T11 sequence: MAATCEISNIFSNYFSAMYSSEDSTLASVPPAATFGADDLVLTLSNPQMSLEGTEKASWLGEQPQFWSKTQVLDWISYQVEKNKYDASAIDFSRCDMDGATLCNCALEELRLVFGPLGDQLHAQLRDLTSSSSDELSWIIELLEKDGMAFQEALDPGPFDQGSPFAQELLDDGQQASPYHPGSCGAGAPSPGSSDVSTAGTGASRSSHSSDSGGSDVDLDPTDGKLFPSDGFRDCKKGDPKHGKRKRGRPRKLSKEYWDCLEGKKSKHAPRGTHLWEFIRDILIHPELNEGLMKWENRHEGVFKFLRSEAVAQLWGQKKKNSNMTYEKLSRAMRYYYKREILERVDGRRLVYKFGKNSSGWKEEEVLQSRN
Procedure, shortened: as §1

CRX = CRX (Homo sapiens, UniProt O43186 1-299); details: protein: recombinant; tags: N-terminal GST; dsDNA, one strand shown
Procedure, shortened: as §1

ETV1 = ETV1 (Homo sapiens, UniProt P50549 1-477); details: protein: recombinant; tags: N-terminal GST; dsDNA, one strand shown
Procedure, shortened: as §1

Sequence of SPIB (Q01892 whole entry): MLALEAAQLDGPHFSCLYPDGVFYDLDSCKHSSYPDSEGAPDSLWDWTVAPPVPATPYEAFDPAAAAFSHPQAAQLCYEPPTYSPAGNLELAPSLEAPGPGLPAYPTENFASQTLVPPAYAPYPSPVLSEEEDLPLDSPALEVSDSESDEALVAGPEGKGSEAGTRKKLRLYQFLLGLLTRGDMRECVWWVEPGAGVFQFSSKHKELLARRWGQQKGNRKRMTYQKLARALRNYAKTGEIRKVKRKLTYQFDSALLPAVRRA
Sequence of ETV1 (P50549 whole entry): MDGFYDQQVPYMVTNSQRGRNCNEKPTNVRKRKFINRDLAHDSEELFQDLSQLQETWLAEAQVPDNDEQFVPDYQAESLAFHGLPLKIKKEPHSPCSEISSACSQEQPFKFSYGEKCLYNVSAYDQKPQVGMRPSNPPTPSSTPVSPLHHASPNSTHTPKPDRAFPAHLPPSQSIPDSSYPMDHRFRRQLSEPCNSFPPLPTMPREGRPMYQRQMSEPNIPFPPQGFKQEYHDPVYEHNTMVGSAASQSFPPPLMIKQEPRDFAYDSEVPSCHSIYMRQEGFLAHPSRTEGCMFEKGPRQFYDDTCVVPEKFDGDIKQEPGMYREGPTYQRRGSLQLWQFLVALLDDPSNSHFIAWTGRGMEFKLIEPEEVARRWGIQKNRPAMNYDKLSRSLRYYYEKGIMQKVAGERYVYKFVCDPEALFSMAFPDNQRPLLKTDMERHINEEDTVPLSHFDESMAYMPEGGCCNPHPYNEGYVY
Sequence of CRX (O43186 whole entry): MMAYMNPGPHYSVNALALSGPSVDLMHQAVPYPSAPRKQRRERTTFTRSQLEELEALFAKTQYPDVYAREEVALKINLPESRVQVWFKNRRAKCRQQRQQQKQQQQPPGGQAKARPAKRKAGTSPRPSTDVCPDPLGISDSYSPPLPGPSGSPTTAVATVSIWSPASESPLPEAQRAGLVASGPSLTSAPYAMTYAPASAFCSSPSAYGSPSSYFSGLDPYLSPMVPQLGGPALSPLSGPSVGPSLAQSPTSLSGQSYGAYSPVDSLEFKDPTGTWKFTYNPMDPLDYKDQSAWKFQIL
Sequence of ETV5 (P41161 whole entry): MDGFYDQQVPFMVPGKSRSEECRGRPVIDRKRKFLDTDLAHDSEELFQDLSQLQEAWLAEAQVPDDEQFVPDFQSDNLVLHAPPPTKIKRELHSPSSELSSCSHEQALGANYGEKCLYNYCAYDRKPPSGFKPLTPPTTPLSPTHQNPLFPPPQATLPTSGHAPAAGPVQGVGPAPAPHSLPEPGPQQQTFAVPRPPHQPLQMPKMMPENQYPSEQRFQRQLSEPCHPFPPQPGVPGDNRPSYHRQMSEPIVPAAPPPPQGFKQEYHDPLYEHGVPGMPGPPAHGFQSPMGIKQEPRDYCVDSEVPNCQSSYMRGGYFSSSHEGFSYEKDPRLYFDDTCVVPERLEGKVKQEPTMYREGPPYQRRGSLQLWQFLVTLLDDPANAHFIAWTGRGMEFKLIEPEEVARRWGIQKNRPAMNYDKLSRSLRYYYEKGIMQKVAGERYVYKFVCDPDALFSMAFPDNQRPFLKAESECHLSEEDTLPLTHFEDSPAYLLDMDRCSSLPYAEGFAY
Sequence of HSF1 (Q00613 whole entry): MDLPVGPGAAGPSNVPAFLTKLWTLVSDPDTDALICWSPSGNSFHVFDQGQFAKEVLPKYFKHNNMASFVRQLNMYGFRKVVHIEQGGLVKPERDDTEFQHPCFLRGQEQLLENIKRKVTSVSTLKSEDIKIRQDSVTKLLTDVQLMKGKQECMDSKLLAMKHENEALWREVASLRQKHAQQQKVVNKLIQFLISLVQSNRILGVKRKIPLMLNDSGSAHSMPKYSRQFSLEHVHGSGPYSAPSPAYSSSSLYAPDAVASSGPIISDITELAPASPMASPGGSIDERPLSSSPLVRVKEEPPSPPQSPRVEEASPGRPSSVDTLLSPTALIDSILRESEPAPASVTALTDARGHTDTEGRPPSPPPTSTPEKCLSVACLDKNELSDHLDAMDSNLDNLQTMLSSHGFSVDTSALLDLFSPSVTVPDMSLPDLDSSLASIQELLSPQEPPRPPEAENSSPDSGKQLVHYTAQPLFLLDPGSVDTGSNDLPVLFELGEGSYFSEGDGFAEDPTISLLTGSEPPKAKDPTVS
Sequence of ELF4 (Q99607 whole entry): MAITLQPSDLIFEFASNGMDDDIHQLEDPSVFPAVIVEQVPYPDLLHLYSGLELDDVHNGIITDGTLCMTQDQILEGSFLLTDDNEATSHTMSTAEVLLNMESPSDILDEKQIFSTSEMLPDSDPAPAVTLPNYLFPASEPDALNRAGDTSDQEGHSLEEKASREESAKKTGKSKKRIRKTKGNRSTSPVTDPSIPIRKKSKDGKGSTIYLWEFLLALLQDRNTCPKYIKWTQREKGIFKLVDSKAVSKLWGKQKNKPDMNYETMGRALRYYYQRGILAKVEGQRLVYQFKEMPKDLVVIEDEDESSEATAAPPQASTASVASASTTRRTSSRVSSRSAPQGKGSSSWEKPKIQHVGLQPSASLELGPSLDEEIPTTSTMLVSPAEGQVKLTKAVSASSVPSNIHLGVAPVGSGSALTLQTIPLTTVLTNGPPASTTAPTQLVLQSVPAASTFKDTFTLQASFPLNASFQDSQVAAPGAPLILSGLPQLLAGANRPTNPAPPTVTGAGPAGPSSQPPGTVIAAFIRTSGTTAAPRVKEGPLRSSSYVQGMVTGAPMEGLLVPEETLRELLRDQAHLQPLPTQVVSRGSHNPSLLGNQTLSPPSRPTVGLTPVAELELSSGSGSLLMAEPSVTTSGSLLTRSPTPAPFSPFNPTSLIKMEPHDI
Sequence of ELF1 (P32519 whole entry): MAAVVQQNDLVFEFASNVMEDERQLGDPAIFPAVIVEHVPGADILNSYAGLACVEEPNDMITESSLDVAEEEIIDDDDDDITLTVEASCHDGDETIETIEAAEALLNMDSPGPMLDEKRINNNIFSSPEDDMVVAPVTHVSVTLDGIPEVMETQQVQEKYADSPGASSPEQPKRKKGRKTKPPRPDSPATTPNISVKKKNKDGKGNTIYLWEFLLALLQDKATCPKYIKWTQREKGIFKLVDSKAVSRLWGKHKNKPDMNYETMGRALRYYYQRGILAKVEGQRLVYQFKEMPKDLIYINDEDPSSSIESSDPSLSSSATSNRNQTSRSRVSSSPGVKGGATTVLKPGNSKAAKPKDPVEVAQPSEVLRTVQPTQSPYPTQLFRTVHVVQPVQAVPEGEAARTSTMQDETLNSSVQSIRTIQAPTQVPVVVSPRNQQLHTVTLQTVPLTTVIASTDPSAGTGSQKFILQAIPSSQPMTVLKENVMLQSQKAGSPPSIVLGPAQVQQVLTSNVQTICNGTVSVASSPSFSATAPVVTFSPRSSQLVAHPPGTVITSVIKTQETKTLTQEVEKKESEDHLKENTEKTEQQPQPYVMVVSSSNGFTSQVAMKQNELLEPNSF

TTAAGT
binding signal (FLI1): 1.06 fold enrichment (6-mer frequency, TF over GST control)
binding signal (ELK1): 1.3 fold enrichment (6-mer frequency, TF over GST control)
binding signal (GABPA): 1.16 fold enrichment (6-mer frequency, TF over GST control)
binding signal (ERG): 1.17 fold enrichment (6-mer frequency, TF over GST control)
binding signal (ELF1): 1.19 fold enrichment (6-mer frequency, TF over GST control)
binding signal (EHF): 1.15 fold enrichment (6-mer frequency, TF over GST control)
binding signal (SPI1): 1.06 fold enrichment (6-mer frequency, TF over GST control)
binding signal (SPIB): 1.2 fold enrichment (6-mer frequency, TF over GST control)
binding signal (ELK3): 1.23 fold enrichment (6-mer frequency, TF over GST control)
binding signal (FEV): 1.11 fold enrichment (6-mer frequency, TF over GST control)
binding signal (ETV5): 1.15 fold enrichment (6-mer frequency, TF over GST control)
binding signal (HSF1): 2 fold enrichment (6-mer frequency, TF over GST control)
binding signal (SPIC): 1.25 fold enrichment (6-mer frequency, TF over GST control)
binding signal (ELF4): 1.16 fold enrichment (6-mer frequency, TF over GST control)
binding signal (ELK4): 1.03 fold enrichment (6-mer frequency, TF over GST control)
binding signal (ETV2): 1.14 fold enrichment (6-mer frequency, TF over GST control)
binding signal (ELF3): 1.26 fold enrichment (6-mer frequency, TF over GST control)
binding signal (CRX): 3.27 fold enrichment (6-mer frequency, TF over GST control)
binding signal (ETV1): 1.16 fold enrichment (6-mer frequency, TF over GST control)

— paper PMC7862700, “An all-to-all approach to the identification of sequence-specific readers for epigenetic DNA modifications on cytosine”
